# About 14,000 (4.5%) of roughly 310,000 compounds showed an effect of 50% or more. Effects have a minus sign here. Many of the other results were omitted from the sample, so strong results are more common in it than they were.
# Molecular target: human ether-à-go-go-related gene (hERG) potassium channel (human, UniProt Q12809)
# Experiment: primary screen, population patch clamp on CHO cells stably expressing hERG; higher = less effect of the substance
# Description: Briefly, Chinese hamster ovary (CHO) cells stably expressing the hERG channel were dislodged from tissue culture flasks and dispensed into PPC plates. […] During the recording, background leak currents were estimated by a 100 ms step to -80 mV from an initial holding potential of -70 mV and subtracted from the subsequent current measurement. The campaign was conducted in two phases using slight differences in recording protocol. In the first phase, the initial voltage pulse used a 100 ms step to -30 mV from a holding potential of -70 mV, a 2 s conditioning step to +25 mV, and a 2 s test step to -30 mV. During the second phase of the screen, the potential during the conditioning step was raised to +45 mV. In both phases of the campaign, a secondary voltage pulse was applied using the same parameters as the second phase initial pulse. The initial and secondary pulses were applied in the absence of compound, and upon application of 1 μM and 10 μM test concentrations. […]
# 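Note: peak tail current of the secondary pulse compared with the same well before compound.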
# Chain of human ether-à-go-go-related gene (hERG) potassium channel (Q12809 whole entry, looked up): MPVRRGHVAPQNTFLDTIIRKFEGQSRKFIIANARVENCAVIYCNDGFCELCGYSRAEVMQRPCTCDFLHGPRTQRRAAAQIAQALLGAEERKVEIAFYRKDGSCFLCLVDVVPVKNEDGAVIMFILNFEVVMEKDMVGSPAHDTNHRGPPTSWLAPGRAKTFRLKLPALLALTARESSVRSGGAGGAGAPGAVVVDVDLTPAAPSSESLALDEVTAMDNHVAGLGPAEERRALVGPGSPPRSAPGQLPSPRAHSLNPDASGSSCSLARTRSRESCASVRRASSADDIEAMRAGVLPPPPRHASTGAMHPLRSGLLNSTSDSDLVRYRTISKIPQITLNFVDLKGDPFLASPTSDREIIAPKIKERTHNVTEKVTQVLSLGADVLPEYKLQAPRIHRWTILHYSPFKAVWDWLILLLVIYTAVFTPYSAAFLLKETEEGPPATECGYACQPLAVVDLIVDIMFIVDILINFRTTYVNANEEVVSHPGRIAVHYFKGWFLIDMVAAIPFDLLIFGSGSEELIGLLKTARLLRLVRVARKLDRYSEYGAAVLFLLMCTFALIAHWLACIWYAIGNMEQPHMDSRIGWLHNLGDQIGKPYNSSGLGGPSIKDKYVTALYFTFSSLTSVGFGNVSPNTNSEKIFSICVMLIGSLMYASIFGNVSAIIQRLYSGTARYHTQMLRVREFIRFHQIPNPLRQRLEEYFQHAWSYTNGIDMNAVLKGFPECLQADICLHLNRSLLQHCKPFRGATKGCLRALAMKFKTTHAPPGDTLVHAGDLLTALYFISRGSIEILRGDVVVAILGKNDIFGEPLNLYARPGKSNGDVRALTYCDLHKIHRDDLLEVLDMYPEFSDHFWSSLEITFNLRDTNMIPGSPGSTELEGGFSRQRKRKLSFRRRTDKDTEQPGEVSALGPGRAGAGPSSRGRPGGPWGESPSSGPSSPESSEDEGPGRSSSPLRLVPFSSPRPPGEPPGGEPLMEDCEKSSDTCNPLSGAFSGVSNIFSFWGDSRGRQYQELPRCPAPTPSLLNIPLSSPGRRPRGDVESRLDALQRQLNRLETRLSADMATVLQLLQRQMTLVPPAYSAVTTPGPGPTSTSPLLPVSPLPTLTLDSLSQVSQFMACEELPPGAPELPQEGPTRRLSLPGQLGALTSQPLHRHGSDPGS
row,Structure (SMILES),"hERG current change (%, negative = inhibition) at 10uM [%]"
1,COc1ccc(C(=O)C2CCCN(Cc3ccc(C#CCCO)cc3)C2)cc1F (centres unmarked),-45.3
2,COc1ccc(C(=O)N/C(=C/c2cccs2)C(=O)NC(C)(C)C)cc1OC,5.42
3,CC(C)C1N=C2c3ccccc3N=C(SCC(=O)c3ccc(O)c(O)c3)N2C1=O (centres unmarked),-23.1
4,CC1CCCN(C(=O)c2nn(C)c3c2CSc2ccccc2-3)C1 (centres unmarked),-11.7
5,CCCCn1cnc2cc(NCc3ccncc3)ccc21,-1.31
6,C=CCNc1nc(NCC)nc(N2CCOCC2)n1,-0.791
7,CCN(CC)S(=O)(=O)c1ccc(Oc2ccccc2OC)cc1,-65.3
8,Cc1cccc(NC(=O)c2cc(-c3ccco3)nc3ccccc23)n1,4.05
9,CC(C)(C)c1ccc(C(=O)Nc2ccc(Oc3cccnc3)nc2)cc1,-61.2
10,CC(=O)c1ccc(S(=O)c2ccccc2)cc1 (centres unmarked),-3.38
11,CSc1sc(C(=O)N2CCc3ccccc32)cc1S(=O)(=O)C(C)C,14.2
12,Cl.OC(COc1ccc(OCC(O)CN2CCCCCC2)cc1)CN1CCCCCC1 (centres unmarked),9.75
13,Brc1c(CSc2nc3ccccc3s2)nc2ncccn12,-69.7
14,C=C1CCN(c2ccc(C(=O)NCCC)cc2[N+](=O)[O-])CC1,-48.3
15,NC(=O)CSC1=Nc2ccccc2C2=NC(CCC(=O)NCc3ccc(F)cc3)C(=O)N12 (centres unmarked),15.1
16,Cc1cccc(CCNC(=O)CCS(=O)(=O)c2ccc(Br)cc2)c1,8.8
17,COc1ccc(S(=O)(=O)N2CCOCC2)cc1NC(=O)COc1ncnc2ccccc12,6.62
18,COc1ccc(NC(=O)/C(C#N)=C\c2ccc(Br)o2)cc1,4.52
19,CCCCCn1c(CN2CCN(c3cccc(Cl)c3)CC2)nc2c1c(=O)[nH]c(=O)n2C,-63.3
20,C=CC[n+]1c(C)csc1Nc1cccc(Br)c1.[Br-],-6.64
21,CCN1CCN(c2ccc(S(=O)(=O)N3CCCCC3)cc2NC(=O)COc2ccc(F)cc2Cl)CC1,-65.1
22,CCCCN(CCCC)CCNC(=O)c1cn(CC)c2ccc(S(=O)(=O)N3CCCC3)cc2c1=O,-65.7
23,C=CCN(C(=O)CSc1nc2ccsc2c(=O)n1Cc1ccccn1)c1ccccc1,-19.4
24,CC(CNCc1ccc2c(c1)OCO2)NCc1ccc2c(c1)OCO2 (centres unmarked),-54.5
25,O=C(Cc1ccccc1[N+](=O)[O-])NCc1ccncc1,6.57
26,Cc1cccc2sc(N(CCCN(C)C)C(=O)c3ccc(Cl)s3)nc12.Cl,-69.7
27,COc1ccc(Cl)cc1NC(=O)c1noc(C)c1[N+](=O)[O-],-29.5

row,Structure (SMILES),"hERG current change (%, negative = inhibition) at 10uM [%]"
1,CS(=O)(=O)N(Cc1ccccc1)c1ccccc1C(=O)N1CCN(c2ccccc2)CC1,-46.6
2,Cc1ccc(C)c(Cn2c3ccccc3c3cnn(CC(=O)NCCCN4CCOCC4)c(=O)c32)c1,-49.7
3,CCCNC(=O)/C(C#N)=C1\N=C(NC(=O)c2ccco2)c2ccccc21,-44.6
4,Cc1ccc(C)c(C(=O)COC(=O)c2cc(Cl)nc3ccccc23)c1,26.4
5,O=C(OCCCN=C1NS(=O)(=O)c2ccccc21)C1CC(=O)N(c2ccc(Cl)cc2)C1 (centres unmarked),-58.7
6,O=C(c1ccc2c3c(cccc13)CC2)C1CCCN(C(=O)c2ccc(=O)[nH]c2)C1 (centres unmarked),4.99
7,CC1CCN(S(=O)(=O)c2cccc(C(=O)Nc3ccccc3)c2)CC1,-9.3
8,COc1cccc(N/C(=N/C(=S)Nc2ccc(C)cc2C)Nc2nc(C)cc(C)n2)c1,0.704
9,COCCCNC(=S)Nc1ccc(C)cc1[N+](=O)[O-],1.51
10,CCOCCCNC(=O)Cc1ccc(OC)c(OC)c1,14.1
11,CC1CCN(CCCNC(=O)C2CCC(CNS(=O)(=O)c3ccccc3)CC2)CC1 (centres unmarked),5.02
12,O=S(=O)(c1ccc(Br)cc1)N1CCN(c2ccc3nnc(-c4ccccc4)n3n2)CC1,-32
13,CCn1nnnc1NCc1ccc(Cl)cc1,9.44
14,CCOc1ccc(OCCSc2nc(N)cc(=O)[nH]2)cc1,1.58
15,COCCCN1C(=O)c2ccc(C(=O)O)cc2C1=O,-0.568
16,COc1ccc(CCNC2CCC(c3ccccc3)CC2)cc1 (centres unmarked),-70.8
17,CCC(=O)Oc1ccc2c(C)cc(=O)oc2c1C,0.0333
18,O=C(c1cc(COc2ccc(F)cc2Cl)on1)N1CCCCCC1,-3.89
19,C/C=C(\C)C(=O)NCCN1C2=NC[C@@H](C)N2C[C@@H]1Cc1ccc(OC)cc1,0.0958
20,Cc1ccccc1NC(=O)Cc1nc(COC(=O)c2cccc(O)c2)cs1,-17.7
21,O=[N+]([O-])c1cc([N+](=O)[O-])c(Oc2c(F)ccc(F)c2F)cc1NN1CCCCC1,19.8
22,O=C(/C=C/c1ccc(F)cc1)N1CCCc2ccccc21,-62.7
23,Oc1c(C(Nc2cccc(C(F)(F)F)c2)c2ccncc2)ccc2cccnc12 (centres unmarked),12.3
24,Cc1cc(C(F)(F)F)nn1Cc1ccc(C(=O)NCc2ccco2)o1,5.14
25,Cc1ccc(OCC(=O)N2CCCCCCC2)cc1,7.87
26,CCn1cc(-c2nnnn2-c2ccc(Cl)cc2)c(=O)c2ccccc21,-58.8

# Source: article PMC4336329 (PLoS ONE, 2015)
